Results on 17 molecules are retold here after PubChem BioAssay (NCI).

Common to all, as to experiment: NCI-60 one-dose screen, 48 h (100 = growth as untreated, 0 = no growth, -100 = all killed)
Settings in all cases: 10 µM unless noted

For assay [1], the system named is BT-549 breast.
The test system of assay [2] is MDA-MB-435 melanoma.
Assay [3] deals with SW-620 colon.
For assay [4], the system named is MCF7 breast.
The test system of assay [5] is HCT-116 colon.
In assay [6] the test system is HCC-2998 colon.
Assay [7] deals with KM12 colon.

SMILES strings stand for the structures. Compounds without any hit were thinned out: in the full panel of roughly 83,000, 20% have a hit.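 Percent growth is the endpoint: 0 to 100 indicates growth inhibition (40 means 60% inhibition), 0 means no net growth, and negative values indicate cell death.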 Values without a mark were called inactive. Activity calls are given as the source filed them. How the source made its calls: active means growth percent below 10; inactive means the rest.

For the molecule `O=C1c2c(c3c4cccnc4[nH]c3c3ccc4ccccc4c23)C(=O)N1CCO`, the growth in assay [1] was 86.8%; in assay [2], 85.1%; in assay [3], 57.6%; in assay [4], 30.2%; in assay [5], 60.2%; in assay [6], 101%.

For `O=C(Oc1ccc2ccc(=O)oc2c1)c1ccc(Cl)cc1`, the growth was 101% in assay [1]; 109% in assay [2]; 102% in assay [3]; 94% in assay [4]; 98.5% in assay [5]; 102% in assay [6]. Besides, the growth in assay [7] was 108%.

Regarding `CCN1C(=S)N(CC)C2C1NN=C1SC(c3ccccc3)=CC(=O)N12` (stereo not drawn), the growth in assay [1] was 106%; in assay [2] it was 59%; in assay [3] it was 111%; in assay [4] it was 95.4%; in assay [5] it was 104%; in assay [6] it was 111%. Also, the growth in assay [7] is 94.3%.

`C#Cc1nc(C2=C(C)C(OC(C)=O)/C(=N/OC(C)=O)C2)cs1` (stereo not drawn): the growth was -74.3% (active) in assay [1]; 88.9% in assay [2]; 8.98% (active) in assay [3]; 25.9% in assay [4]; 19.9% in assay [5]; 105% in assay [6]. In assay [7], the growth is -19.7% (active).

Consider `CSCCC(C(=O)O)N1C(=O)/C(=C/c2ccc(O)c(O)c2)SC1=S` (stereo not drawn), for which the growth in assay [1] is 110%; in assay [2], 102%; in assay [3], 102%; in assay [4] it was 93.4%; in assay [5], 99.5%; in assay [6], 108%. In assay [7], the growth was 103%.

As to `Cn1ccnc1C(=O)/C=C/c1ccc(NC(=O)Nc2ccccc2)cc1`, the growth was -3.85% (active) in assay [1]; -13.3% (active) in assay [2]; 2.15% (active) in assay [3]; 6.81% (active) in assay [4]; 3.54% (active) in assay [5]; -22% (active) in assay [6]. The growth in assay [7] is 1.03% (active).

Take `[Cl][Ru].c1ccc(-c2cc(-c3ccccn3)nc(-c3ccccn3)c2)cc1.c1ccc(-c2ccnc3c2ccc2c(-c4ccccc4)ccnc23)cc1`: the growth in assay [1] was -94.6% (active); in assay [2] it was -62.2% (active); in assay [3], -56.7% (active); in assay [4], -28.2% (active); in assay [5], -79% (active); in assay [6], -72.9% (active). Besides, in assay [7], the growth is -70.8% (active).

For the molecule `N#Cc1nc(-c2ccccc2)oc1S(N)(=O)=O`, the growth was 67.6% in assay [1]; 42.5% in assay [2]; 21.1% in assay [3]; 30.9% in assay [4]; 46.8% in assay [5]; 110% in assay [6]. The growth in assay [7] is 83.9%.

For `CN1CCN(Cc2ccc(NC(=O)c3cncc(C#Cc4cnc5[nH]ncc5c4)c3)cc2C(F)(F)F)CC1`, the growth is 73.3% in assay [1]; 8.99% (active) in assay [2]; 11.5% in assay [3]; 52.6% in assay [4]; 12.4% in assay [5]; 45.7% in assay [6]. The growth in assay [7] is 6.81% (active).

Consider `N#Cc1c(-c2ccc(Cl)cc2)nc2c(-c3ccccc3)c(Nc3ccccc3)nn2c1N`, for which the growth was 94.4% in assay [1]; 58.7% in assay [2]; 40.6% in assay [3]; 47.9% in assay [4]; 20.7% in assay [5]; 90.7% in assay [6]. The growth in assay [7] was 60%.

As for `Nc1cc(-c2c[nH]c3ccc(Cl)cc23)nc2cc(-c3c[nH]c4ccc(Cl)cc34)nn12`, the growth in assay [1] is 87.5%; in assay [2], 57.7%; in assay [3] it was 15.7%; in assay [4], 14.4%; in assay [5] it was 27.7%; in assay [6], 20.1%. The growth in assay [7] was 12.7%.

Turning to `O=C1NC(=C(Cl)Cl)/C(=N/S(=O)(=O)N2CCCCC2CC2(C(F)(F)F)N=N2)N1` (stereo not drawn), the growth in assay [1] is 68%; in assay [2] it was 41.6%; in assay [3] it was -82.2% (active); in assay [4] it was 9.63% (active); in assay [5], -28.8% (active); in assay [6], 5.46% (active). Moreover, in assay [7], the growth was 9.36% (active).

As for `COc1ccc(-c2nc3ccc(-c4nnc(SCC(=O)Nc5ccc(C(=O)/C=C/c6ccc(Cl)cc6)cc5)o4)cc3[nH]2)cc1OC`, the growth in assay [1] is 106%; in assay [2] it was 106%; in assay [3], 105%; in assay [4], 75.9%; in assay [5] it was 101%; in assay [6] it was 124%. Besides, the growth in assay [7] was 104%.

As for `COc1cc(/C=C/C(=O)c2ccc(F)cc2)ccc1Oc1nc(NCCO)nc(N2CCOCC2)n1`, the growth in assay [1] is 86.3%; in assay [2] it was 48%; in assay [3], 0.783% (active); in assay [4], 10.2%; in assay [5] it was 11.3%; in assay [6] it was 103%. The growth in assay [7] is 27.3%.

With `COc1cc(/C=C/C(=O)c2cc(OC)c(OC)c(OC)c2)ccc1Oc1nc(NCCO)nc(N2CCOCC2)n1`, the growth in assay [1] was -25.1% (active); in assay [2] it was 4.93% (active); in assay [3], -33.6% (active); in assay [4], 8.4% (active); in assay [5], -79.3% (active); in assay [6], -17.5% (active). The growth in assay [7] was -44.6% (active).

As for `COc1cc(OC)c(C2SCC(=O)N2Nc2ncnc3ccccc23)cc1OC` (stereo not drawn), the growth was 105% in assay [1]; 103% in assay [2]; 105% in assay [3]; 91.8% in assay [4]; 107% in assay [5]; 111% in assay [6]. In addition, the growth in assay [7] is 107%.

Turning to `COc1ccc(/C=N/NC(=O)c2[nH]c3ccc(Br)cc3c2-c2ccccc2)o1`, the growth in assay [1] was -15.5% (active); in assay [2], -16.9% (active); in assay [3] it was 21.6%; in assay [4] it was 9.83% (active); in assay [5], -18.8% (active); in assay [6], 21.3%. Moreover, the growth in assay [7] was 6.83% (active).
